# According to PubChem BioAssay (NCATS):
# Results filed as inconclusive are left out. Activity calls are given as the source filed them. The call rests on the fitted dose curve; in most records, active means well fitted inhibition curve with a large enough effect; inconclusive means small, poorly fitted or top-dose-only effect; inactive means flat fitted curve, though single readings scatter.
# System: HaCat
# Experiment: Cytotoxic Profiling of Annotated Libraries Using Quantitative High-Throughput Screening (AID 1296008); further: nearly all actives have a fitted effect of over 60% in size
# Conditions: Five cell lines viability, CellTiter-Glo ATP luminescence, 48-72 h; max response: stronger effect = lower value
# Summary of the method: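 Compounds were pin-transferred onto cells and incubated 48 or 72 hr at 37 degree Celsius, 95% humidity. CellTiter-Glo was added, plates sat 10 min at room temperature, then ATP-coupled luminescence was imaged as the viability read-out.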
# On the % scale 0 is the no-effect control and ±100 the full control effect; potency means the concentration at half of the fitted maximal effect.
SMILES,max response,outcome,Potency
COc1cc(C)[nH]c(=O)c1CNC(=O)c1c(C)n([C@H](C)C2CCOCC2)c2ccccc12,4.27% (inactive),,
CN1CCC[C@@H]1Cc1c[nH]c2ccc(Nc3ncccc3[N+](=O)[O-])cc12,-5.05% (inactive),,
CC[C@H]1CN2CC[C@H]1C[C@H]2[C@H](O)c1ccnc2ccc(OC)cc12,,inactive,
C=C[C@H]1[C@H](O[C@@H]2O[C@H](CO)[C@@H](O)[C@H](O)[C@H]2O)OC=C2C(=O)OCC[C@H]21,1.24% (inactive),,
Clc1ccc(OCC2=NCCN2)cc1Cl,,inactive,
COC1C(O)C(C)OC(OC2C(CO)O[C@@H](O[C@@H]3CC4CCC5C(CC[C@]6(C)[C@@H](C7=CC(=O)OC7)CC[C@]56O)[C@@]4(C)[C@H](O)C3)C(O)C2O)C1O (stereo partly specified),,,3430 nM (active)
CN(C)CCc1c[nH]c2ccc(CN3CCN(C)S3(=O)=O)cc12,,inactive,
CO[C@@H]1[C@H](O)[C@@H](O[C@@H]2C[C@H]3CC[C@@H]4C(CC[C@]5(C)[C@@H](C6=CC(=O)OC6)CC[C@]45O)[C@@]3(C)[C@H](O)C2)O[C@H](C)[C@@H]1O[C@@H]1O[C@H](CO)[C@@H](O)[C@H](O)[C@H]1O (stereo partly specified),,,769 nM (active)
COc1cc(C(=O)O[C@H]2[C@@H]3C=CO[C@@H](O[C@@H]4O[C@H](CO)[C@@H](O)[C@H](O)[C@H]4O)[C@@H]3[C@@]3(CO)O[C@@H]23)ccc1O,,inactive,
COC1C(O)C(OC2CCC3(C=O)C(CCC4C3CCC3(C)C(C5=CC(=O)OC5)CCC43O)C2)OC(C)C1OC1OC(CO)C(O)C(O)C1O (stereo unspecified),,,1720 nM (active)
CN(C(=O)Cc1ccccc1)C(CN1CCCC1)c1ccccc1 (stereo unspecified),2.22% (inactive),,
C=CC(C)(C)c1[nH]c2cccc3c2c1C[C@@H]1[C@@H]3[C@@H](OC(C)=O)[C@H](C)CN1C,,inactive,
CCN1C[C@]2(COC(=O)c3ccccc3N3C(=O)C[C@H](C)C3=O)CC[C@H](OC)[C@@]34[C@@H]5C[C@H]6[C@H](OC)[C@@H]5[C@](O)(C[C@@H]6OC)[C@](O)([C@@H](OC)[C@H]23)[C@@H]14,-1.58% (inactive),,
CC(N)Cc1c[nH]c2ccccc12 (stereo unspecified),-7.15% (inactive),,
COC(=O)C12C(=O)C(C)(O)C(=O)C1(C)C(C)=CC1C34CCC(OC3=O)C(C)(CO)C4CCC12C (stereo unspecified),0.667% (inactive),,
COC1CC(O[C@H]2CC[C@]3(C=O)C4CC[C@]5(C)[C@@H](C6=CC(=O)OC6)CC[C@]5(O)[C@@H]4CC[C@]3(O)C2)OC(C)C1O[C@@H]1O[C@H](CO)[C@@H](O)[C@H](O)[C@H]1O (stereo partly specified),,,1530 nM (active)
CO[C@H]1[C@H](O)[C@H](O[C@H]2CC[C@]3(C)C4CC[C@]5(C)[C@H](C6=CC(=O)OC6)CC[C@]5(O)C4CC[C@@H]3C2)O[C@@H](C)[C@@H]1O (stereo partly specified),,,2240 nM (active)
CN1C(=O)N(c2ccc(C#N)c(C(F)(F)F)c2)C(=O)[C@]1(CO)c1ccccc1,1.18% (inactive),,

SMILES,max response,outcome,Potency
O=C(O)c1ccnc2cc(C(OCCN3CCCCC3)c3ccccc3Cl)[nH]c12 (stereo unspecified),,inactive,
CN[C@H]1[C@H](O)[C@H](O[C@@H]2[C@@H](O)[C@H](O[C@H]3O[C@H]([C@H](C)O)[C@@H](O)[C@H](O)[C@H]3N)[C@@H](N)C[C@H]2N)OC[C@@]1(C)O,,inactive,
COC1CC(OC2CCC3(C)C(CCC4C3CCC3(C)C(C5=CC(=O)OC5)C(OC(C)=O)CC43O)C2)OC(C)C1OC1OC(CO)C(O)C(O)C1O (stereo unspecified),,,2430 nM (active)
CC1=C2C(=O)C3[C@@H](CC=C4C[C@@H](O)CC[C@@]43C)[C@@H]2CC[C@]12O[C@@H]1C[C@H](C)CN[C@H]1[C@H]2C (stereo partly specified),,inactive,
C[C@H]1C(=O)O[C@H]2[C@H](O)[C@]34C5OC(=O)[C@]3(O[C@@H]3OC(=O)[C@H](O)C34[C@H](C(C)(C)C)[C@H]5O)C12O (stereo partly specified),,inactive,
COc1cc2c(cc1OC)[C@@]13CCN4CC5=CCO[C@H]6CC(=O)N2[C@H]1[C@H]6[C@H]5C[C@H]43,-7.03% (inactive),,
COc1ccccc1CN[C@H]1C2CCN(CC2)[C@H]1C(c1ccccc1)c1ccccc1,,inactive,
Cc1cccc(NC(=O)N[C@@H]2N=C(c3ccccc3)c3ccccc3N(C)C2=O)c1,,inactive,
COC1CC(=O)C23C(=O)NC(CC(C)C)C2C(C)=C(C)C(OO)C3/C=C(\C)CCC(O)C1O (stereo unspecified),,inactive,
OC1(c2ccc(Cl)cc2)c2ccccc2C2=NCCN21 (stereo unspecified),0.153% (inactive),,
C[C@@](O)(COc1ccc(C#N)cc1)C(=O)Nc1ccc(C#N)c(C(F)(F)F)c1,,inactive,
CC(=O)O[C@H]1C[C@@H](OC(C)=O)C(C)(C)C2C[C@@H](O)[C@]3(C)C(CC[C@@]4(C)[C@H](C5=CC(=O)OC5O)C[C@H]5O[C@]543)[C@]21C (stereo partly specified),-10.3% (inactive),,
CC(C)[C@@H](CN1CC[C@@](C)(c2cccc(O)c2)[C@@H](C)C1)NC(=O)[C@H]1Cc2ccc(O)cc2CN1,,inactive,
CC(C)C1(OO)C=C2C(=O)CC3C(C)(C(=O)O)CCCC3(C)C2CC1 (stereo unspecified),,inactive,
C[C@H]1O[C@@H](O[C@H]2C[C@@H](O)[C@]3(CO)C4C(CC[C@]3(O)C2)[C@@]2(O)CC[C@H](C3=CC(=O)OC3)[C@@]2(C)C[C@H]4O)[C@@H](O)[C@@H](O)[C@H]1O (stereo partly specified),,,968 nM (active)
COC(=O)C1(C)CCC(O)C2(C)c3cc(O)c(C(C)C)cc3C(O)C(OC(C)=O)C12 (stereo unspecified),,inactive,
CCc1[nH]c2ccc(OC)cc2c1CCN(C)C,1.59% (inactive),,
CC12CCC3C(CCC4(O)CC(O)CCC34C=O)C1(O)CCC2C1=CC(=O)OC1 (stereo unspecified),,,1640 nM (active)
